According to PubChem BioAssay (NCI):
About 79,000 compounds went through this panel and 15% of them were active in at least one assay; those are over-represented in the sample as a whole. The source made the active and inactive calls. Rule as the data show it: active = growth inhibition above about 70%; inactive = the rest.

Experiments:
[1] = NCI Yeast Anticancer Drug Screen. Data for the mec2-1 strain (AID 157); settings: S. cerevisiae mec2-1 strain, stronger effect = higher value
Outline: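 Cells of the genetically defined mec2-1 yeast strain are incubated with test compound. Inhibition of growth is calculated against vehicle-treated controls.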

[2] = NCI Yeast Anticancer Drug Screen. Data for the sgs1 mgt1 strain (AID 161);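 also: 0% = growth of cultures given vehicle only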; settings: S. cerevisiae sgs1 mgt1 strain, stronger effect = higher value
Outline: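 Test agents were incubated with a DNA-repair-mutant yeast strain. Growth was then read and compared against vehicle-treated controls.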

[3] = NCI Yeast Anticancer Drug Screen. Data for the CLN2oe strain (AID 163);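 also: 0% = growth of vehicle-only control cultures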; settings: S. cerevisiae CLN2oe strain, stronger effect = higher value
Outline: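 Strain altered in cell-cycle control, incubated with compound; growth compared to solvent-treated controls.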

[4] = NCI Yeast Anticancer Drug Screen. Data for the cln2 rad14 strain (AID 165);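 also: 0% = growth equal to vehicle treated cultures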; settings: S. cerevisiae cln2 rad14 strain, stronger effect = higher value
Outline: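 The screen exposed genetically defined yeast (cln2 rad14) to test compounds and scored growth inhibition relative to vehicle-treated controls.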

[5] = NCI Yeast Anticancer Drug Screen. Data for the bub3 strain (AID 167); settings: S. cerevisiae bub3 mutant strain, stronger effect = higher value
Outline: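 Readout: yeast growth inhibition, expressed relative to vehicle-only wells. The test organism is a mutant strain from a panel with lesions in DNA repair or checkpoint genes.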

[6] = NCI Yeast Anticancer Drug Screen. Data for the wt2 strain (AID 169);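 also: 0% = growth of vehicle-treated yeast cultures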; settings: S. cerevisiae wt2 strain growth inhibition, stronger effect = higher value
Outline: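 Steps: yeast strain treated with compound; growth recorded; inhibition calculated relative to cultures given vehicle alone.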

[7] = NCI Yeast Anticancer Drug Screen. Data for the mlh1 strain (AID 171);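 also: 0% = growth of vehicle-treated control cultures of the same strain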; settings: S. cerevisiae mlh1 strain growth inhibition, stronger effect = higher value
Outline: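 Yeast screen: mutant strain plus compound, growth scored against vehicle control wells.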

[8] = NCI Yeast Anticancer Drug Screen. Data for the sgs1 strain (AID 173);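 also: 0% = growth of vehicle-only control cultures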; settings: S. cerevisiae sgs1 mutant, stronger effect = higher value
Outline: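 Inhibition of yeast growth served as the measure. The mutant strain was treated with each compound, and growth was normalised to cultures receiving vehicle alone.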

[9] = NCI Yeast Anticancer Drug Screen. Data for the mlh1 rad18 strain (AID 175); settings: S. cerevisiae mlh1 rad18 strain growth inhibition, stronger effect = higher value
Outline: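 Compound-treated yeast growth, normalised to vehicle controls. Strain bears defined DNA repair mutations.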

[10] = NCI Yeast Anticancer Drug Screen. Data for the rad18 strain (AID 177); settings: S. cerevisiae rad18 mutant growth inhibition, stronger effect = higher value
Outline: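 Inhibition values reflect reduced yeast growth compared with vehicle-treated controls, using a strain engineered with a DNA damage repair defect.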

[11] = NCI Yeast Anticancer Drug Screen. Data for the rad52 strain (AID 147);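 also: 0% = growth of vehicle-treated control cultures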; settings: S. cerevisiae rad52 mutant growth inhibition, stronger effect = higher value
Outline: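 Genetically altered yeast (DNA damage repair defect) treated with compound; inhibition calculated relative to vehicle.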

[12] = NCI Yeast Anticancer Drug Screen. Data for the wt1 strain (AID 149);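 also: 0% = growth of vehicle-treated wt1 cultures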; settings: S. cerevisiae wt1 strain (SPY 50644) growth inhibition, stronger effect = higher value
Outline: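 Growth inhibition read against vehicle controls after compound exposure of the wt1 yeast strain.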

[13] = NCI Yeast Anticancer Drug Screen. Data for the rad50EPP+ strain (AID 151);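 also: 0% = growth of vehicle-treated control cultures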; settings: S. cerevisiae rad50 mutant strain, stronger effect = higher value
Outline: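 Strain rad50EPP+; compound exposure; % growth inhibition vs vehicle.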

[14] = NCI Yeast Anticancer Drug Screen. Data for the mgt1 strain (AID 153); settings: S. cerevisiae mgt1 mutant growth inhibition, stronger effect = higher value
Outline: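 Read-out: yeast growth inhibition vs vehicle control. Strain mgt1, drawn from a panel altered in DNA damage repair or cell cycle control.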

[15] = NCI Yeast Anticancer Drug Screen. Data for the rad50 strain (AID 155);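 also: 0% = growth of vehicle-only cultures of the same strain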; settings: S. cerevisiae rad50 strain growth inhibition, stronger effect = higher value
Outline: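 Readout: growth inhibition relative to vehicle-treated cultures. Compound exposure was carried out in a genetically defined yeast strain deficient in DNA damage repair.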

[16] = at 5.0 µM (retest, dose inferred, filed as 0.5)
[17] = at 50.0 µM (retest, dose inferred, filed as 5.0)

Measured: growth inhibition

COc1ccc(C/C=N/Nc2ccc([N+](=O)[O-])cc2)cc1OC
active: [1]; [17] 98% | [1]; at 50.0 µM 97.3% | [2]; [17] 97% | [2]; at 50.0 µM 97.5% | [4]; [17] 89% | [5]; [17] 97% | [5]; at 50.0 µM 98.2% | [8]; at 100.0 µM 73% | [9]; [17] 98% | [9]; at 50.0 µM 97.8%
inactive: [1]; [16] 16% | [1]; at 11.0 µM 4% | [1]; at 33.0 µM 1% | [1]; at 100.0 µM 6% | [2]; [16] 9% | [3]; at 1.2 µM 8% | [3]; at 3.7 µM 6% | [3]; at 11.0 µM 12% | [3]; at 33.0 µM 1% | [3]; at 100.0 µM 20% | [4]; [16] -3% | [4]; at 50.0 µM 54.4% | [5]; at 1.2 µM 3% | [5]; at 3.7 µM 2% | [5]; [16] 12% | [5]; at 11.0 µM 8% | [5]; at 33.0 µM 13% | [5]; at 100.0 µM 23% | [6]; at 1.2 µM -2% | [6]; at 3.7 µM -1% | [6]; at 11.0 µM 5% | [6]; at 33.0 µM 5% | [6]; at 100.0 µM -3% | [7]; at 1.2 µM -1% | [7]; at 3.7 µM 6% | [7]; at 11.0 µM 9% | [7]; at 33.0 µM 11% | [7]; at 100.0 µM 31% | [8]; at 1.2 µM -17% | [8]; at 3.7 µM -24% | [8]; at 11.0 µM -8% | [8]; at 33.0 µM 48% | [9]; [16] 7% | [10]; at 1.2 µM 15% | [10]; at 3.7 µM 43% | [10]; at 11.0 µM 26% | [10]; at 33.0 µM 20% | [10]; at 100.0 µM 56%

O=C(c1ccc([N+](=O)[O-])cc1)C1N=NCC1c1ccccc1 (stereo not drawn)
inactive: [11]; at 1.2 µM 2% | [11]; at 3.7 µM 5% | [11]; at 11.0 µM 6% | [11]; at 33.0 µM 7% | [11]; at 100.0 µM 45% | [12]; at 1.2 µM 2% | [12]; at 3.7 µM 1% | [12]; at 11.0 µM 4% | [12]; at 33.0 µM 1% | [12]; at 100.0 µM 9% | [13]; at 1.2 µM -2% | [13]; at 3.7 µM -3% | [13]; at 11.0 µM -2% | [13]; at 33.0 µM 9% | [13]; at 100.0 µM 37% | [14]; at 1.2 µM -4% | [14]; at 3.7 µM -2% | [14]; at 11.0 µM 0% | [14]; at 33.0 µM 19% | [14]; at 100.0 µM 62% | [15]; at 1.2 µM 4% | [15]; at 3.7 µM 4% | [15]; [16] 13% | [15]; at 11.0 µM 5% | [15]; at 33.0 µM 7% | [15]; [17] 11% | [15]; at 50.0 µM 31% | [15]; at 100.0 µM 34% | [1]; at 1.2 µM -2% | [1]; at 3.7 µM 1% | [1]; [16] 0% | [1]; at 11.0 µM 1% | [1]; at 33.0 µM 1% | [1]; [17] 22% | [1]; at 50.0 µM 20.8% | [1]; at 100.0 µM 45% | [2]; [16] 3% | [2]; [17] 27% | [2]; at 50.0 µM 59% | [3]; at 1.2 µM 0% | [3]; at 3.7 µM 2% | [3]; at 11.0 µM 4% | [3]; at 33.0 µM 9% | [3]; at 100.0 µM 54% | [5]; at 1.2 µM 0% | [5]; at 3.7 µM -3% | [5]; [16] -3% | [5]; at 11.0 µM 2% | [5]; at 33.0 µM 11% | [5]; [17] 30% | [6]; at 1.2 µM 0% | [6]; at 3.7 µM -1% | [6]; at 11.0 µM 1% | [6]; at 33.0 µM 4% | [6]; at 100.0 µM 64% | [8]; at 1.2 µM 0% | [8]; at 3.7 µM 1% | [8]; at 11.0 µM 3% | [8]; at 33.0 µM 13% | [9]; [16] -3% | [9]; [17] 35% | [9]; at 50.0 µM 42% | [10]; at 1.2 µM 2% | [10]; at 3.7 µM 0% | [10]; at 11.0 µM 7% | [10]; at 33.0 µM 1% | [10]; at 100.0 µM 40%
active: [5]; at 50.0 µM 71.8% | [5]; at 100.0 µM 75% | [8]; at 100.0 µM 78%

CCc1cc(O)c(Cl)c(C)c1Cl
inactive: [11]; at 1.2 µM -5% | [11]; at 3.7 µM 6% | [11]; at 11.0 µM -8% | [11]; at 33.0 µM 14% | [12]; at 1.2 µM 7% | [12]; at 3.7 µM 21% | [12]; at 11.0 µM 14% | [12]; at 33.0 µM 20% | [13]; at 1.2 µM -12% | [13]; at 3.7 µM 0% | [13]; at 11.0 µM -13% | [13]; at 33.0 µM 40% | [14]; at 1.2 µM 14% | [14]; at 3.7 µM 3% | [14]; at 11.0 µM 28% | [15]; at 1.2 µM -29% | [15]; at 3.7 µM -19% | [15]; [16] 42% | [15]; at 11.0 µM -31% | [15]; at 33.0 µM 43% | [15]; at 50.0 µM 29.6% | [1]; at 1.2 µM -8% | [1]; at 3.7 µM -5% | [1]; [16] 44% | [1]; at 11.0 µM -13% | [1]; at 33.0 µM 3% | [1]; at 50.0 µM 34.9% | [2]; [16] -9% | [2]; [17] 33% | [2]; at 50.0 µM 45.5% | [3]; at 1.2 µM 18% | [3]; at 3.7 µM -21% | [3]; at 11.0 µM 1% | [3]; at 33.0 µM 28% | [5]; at 1.2 µM -11% | [5]; at 3.7 µM 11% | [5]; [16] 21% | [5]; at 11.0 µM 5% | [5]; at 33.0 µM 31% | [5]; [17] 49% | [5]; at 50.0 µM 69.5% | [6]; at 1.2 µM -33% | [6]; at 3.7 µM -29% | [6]; at 11.0 µM -25% | [6]; at 33.0 µM 20% | [7]; at 1.2 µM 18% | [7]; at 3.7 µM 5% | [7]; at 11.0 µM 17% | [7]; at 33.0 µM 40% | [8]; at 1.2 µM -4% | [8]; at 3.7 µM 6% | [8]; at 11.0 µM 1% | [8]; at 33.0 µM 44% | [9]; [16] 48% | [9]; at 50.0 µM 13.9% | [10]; at 1.2 µM -14% | [10]; at 3.7 µM -30% | [10]; at 11.0 µM -40% | [10]; at 33.0 µM -27% | [10]; at 100.0 µM 63%
active: [11]; at 100.0 µM 75% | [12]; at 100.0 µM 87% | [13]; at 100.0 µM 90% | [14]; at 33.0 µM 73% | [14]; at 100.0 µM 96% | [15]; [17] 77% | [15]; at 100.0 µM 97% | [1]; [17] 86% | [1]; at 100.0 µM 73% | [3]; at 100.0 µM 71% | [5]; at 100.0 µM 85% | [6]; at 100.0 µM 90% | [7]; at 100.0 µM 81% | [8]; at 100.0 µM 92% | [9]; [17] 93%
